This is a sample that favours compounds with a hit; in the whole collection about 6.8% have one here.
Cy5 interf NS3h: Cy5 fluorescence quenchers or enhancers, artefact control for HCV NS3 helicase inhibitor project, biochemical, ChemBridge library, Cy5 readout; Cy5-dT15 DNA with NS3h, fluorescence interference; actives lie on both sides; signal over control mean, under 1 quenches; fluorescence interference ratio at 100 µM; 6% of 16,000 active;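 active = compound fluorescence over control fluorescence at most 0.8, a quencher, or at least a set upper limit, an enhancer; inactive = ratio between 0.8 and the set upper limit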
HCV NS3h FP: HCV NS3 helicase inhibitors, primary screen, biochemical, fluorescence polarization, ChemBridge library; Hepatitis C virus NS3 helicase; NS3h Cy5-dT15 DNA binding; inhibition, % at 100 µM; 1.6% of 16,000 active; AID 687043, 2013;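 active = inhibition above the average over every tested compound plus 3 SD, cut at about 40% in these data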
Starred values were filed as active, the others as inactive.

SMILES	Cy5 interf NS3h	HCV NS3h FP
Cc1ccc(S(=O)(=O)Nc2ccc(Br)cc2C(=O)c2ccccc2)cc1	1	11
O=C(Nc1nc2ccc([N+](=O)[O-])cc2s1)c1cccc(Oc2ccccc2)c1	1	7
COCCOC(=O)c1c(C)oc2ccc(OC(=O)N3CCOCC3)cc12	0.94	22
COc1cccc(NC(=O)c2ccc(C)c([N+](=O)[O-])c2)c1	0.98	21
COc1ccccc1N1C(=O)NC(=O)C(=Cc2cc(OC)c(O)c([N+](=O)[O-])c2)C1=O	0.87	34
CC(C(=O)NCc1ccco1)N1C(=O)c2ccccc2C1=O (centres undefined)	1.1	4
COc1ccc2c(c1)C(NC(=O)C(F)(F)F)CC2=O (centres undefined)	0.62*	-2
C=CCN1C(=O)/C(=C\c2ccc(OC(=O)c3cccc(Br)c3)cc2)SC1=S	0.75*	7
COc1ccc(N(CC(=O)Nc2ccc(Br)cc2)S(C)(=O)=O)cc1	1	6
COc1cc([N+](=O)[O-])ccc1NC(=O)c1cccc(F)c1	0.88	8
Cc1ccc(/C(N)=N\OC(=O)c2ccc([N+](=O)[O-])cc2)cc1	0.87	31
O=C(Nc1nnc(Cc2ccc(Cl)cc2)s1)c1ccccc1F	0.7*	25
CC(C)CC(=O)NS(=O)(=O)c1ccc(NC(=O)c2cccc(Br)c2)cc1	1	4
COc1ccc(/C=C2\C(=O)N(c3nc(-c4ccc(C)cc4)cs3)N=C2C)cc1	0.7*	21
Fc1c(F)c(F)c2c(c1F)Oc1ccccc1O2	1.1	10
Cc1ccccc1CNC(=O)CN(c1cccc([N+](=O)[O-])c1)S(=O)(=O)c1ccccc1	1.1	18
O=C(c1ccccc1)N1CCN=C1c1ccccc1	0.88	-8
CCCc1cc(=O)n2[nH]c(-c3cccc(F)c3)cc2n1	1.1	6
CC(C)CN1C(=O)/C(=C/c2cccs2)SC1=S	0.93	12
C=CCN1C(=O)/C(=C\c2ccc(OC)cc2)SC1=Nc1ccccc1	0.79*	2
O=C(NCCCN1CCOCC1)c1cccc(Cl)c1	0.75*	10
CS(=O)(=O)N(CC(=O)N(Cc1ccccc1)Cc1ccccc1)c1ccc(Cl)cc1	0.68*	25
O=C(COc1ccc2ccc(=O)oc2c1)c1ccc(-c2ccccc2)cc1	0.95	33
COc1c(Cl)cc(C(=O)Nc2c(C)cccc2C)cc1Cl	0.97	10
O=c1oc2cc(OCc3c(F)cccc3Cl)c(Cl)cc2c2c1CCC2	1.2	7
SMILES	Cy5 interf NS3h	HCV NS3h FP
O=C1NN(c2ccccc2)C(=O)/C1=C/c1cccc(Cl)c1Cl	0.99	47*
O=C1S/C(=C\c2cccs2)C(=O)N1c1ccccc1	0.64*	1
CN(C)c1ccc(/C=C2/SC(=S)N(Cc3ccco3)C2=O)cc1	1.1	11
Cc1ccc(C(O)=C2C(=O)C(=O)N(c3nncs3)C2c2cccc([N+](=O)[O-])c2)cc1 (centres undefined)	0.85	8
COCC(O)CN1CCN(c2ccc([N+](=O)[O-])cc2Cl)CC1 (centres undefined)	0.99	-13
COc1cc(C=C2C(=O)N(C)C(=O)N(C)C2=O)ccc1OCc1ccccc1Cl	1	5
COc1ccc(C2=N/C(=C/c3ccc([N+](=O)[O-])cc3)C(=O)N2c2ccc(F)cc2)cc1	1.2	12
Cc1ccsc1C1Nc2ccc3ccccc3c2C2=C1C(=O)CC(C)(C)C2 (centres undefined)	0.97	12
CCOC(=O)c1c[nH]c2c(OCC)cccc2c1=O	1	-6
C=CCNC(=O)c1ccc(OCc2ccccc2)cc1	1.1	7
S=C(NNc1nc2ccccc2s1)NC1CCCCC1	0.74*	17
CCO/N=C1\CC(c2ccccc2)Cc2onc(C)c21 (centres undefined)	1	21
COc1cc(/C=N\N2C(=O)C3C4C=CC(C4)C3C2=O)cc(I)c1OC (centres undefined)	0.86	8
CC1=NN(c2ccc(C)c(C)c2)C(=O)/C1=C/c1ccc([N+](=O)[O-])o1	0.68*	20
Cc1ccc([N+](=O)[O-])cc1-c1ccc(/C=C2\C(=O)NC(=O)N(c3ccc(Cl)cc3)C2=O)o1	1.3*	9
O=C1NC(=O)N(c2ccccc2F)C(=O)/C1=C/c1ccc(OCc2cccc(C(=O)O)c2)cc1	1.1	33
COc1cc(/C=C2\C(=O)NN(c3ccccc3)C2=O)ccc1OCc1ccccc1F	0.56*	36
Cc1ccc(NC(=O)N(Cc2ccccc2)C(C)C2CC2)cc1 (centres undefined)	0.6*	10
O=C1C(Cl)=C(NCc2ccccc2)C(=O)N1c1ccccc1	0.94	12
O=S(=O)(c1ccc2c(c1)Cc1cc(S(=O)(=O)n3cnc4ccccc43)ccc1-2)n1cnc2ccccc21	0.64*	9
O=C(COc1ccc2ccc(=O)oc2c1)c1ccc(Cl)cc1	1.2	8
CCOc1ccc(C(=O)Nc2ccc(-c3cc4ccccc4oc3=O)c(C)c2)cc1Cl	0.96	-2
O=C(/C=C/c1ccccc1)Nc1ccccc1I	0.96	12
O=C(COCC(=O)N1CCOCC1)NCC(=O)N1CCOCC1	1	-8
COCCNC(=O)c1cnn2c1NC(c1ccc(OC)c(OC)c1)CC2C(F)(F)F (centres undefined)	0.94	-10
SMILES	Cy5 interf NS3h	HCV NS3h FP
O=C1c2c(Cl)c(Cl)c(Cl)c(Cl)c2C(=O)N1c1ncccn1	0.65*	3
C=Cc1ccc(COc2ccc3c4c(c(=O)oc3c2)CCC4)cc1	1.1	1
CC(=O)c1ccc(NC(=S)NC(=O)c2ccccc2)cc1	0.89	24
Cc1ccc(NC(=O)COc2ccc3ccccc3c2)cc1	1.4*	11
Cc1ccc(S(=O)(=O)NCCOc2ccc(Cl)cc2)cc1[N+](=O)[O-]	0.93	12
O=C1C(=C2c3ccccc3C(=O)C2C2c3ccccc3Oc3ccccc32)C(=O)c2ccccc21 (centres undefined)	0.8*	-2
O=C(N/N=C\c1ccc[nH]1)c1ccccc1[N+](=O)[O-]	0.67*	15
CC(C)(C)NC(=O)c1cc2nc(-c3ccccc3)cc(C(F)(F)F)n2n1	0.57*	1
S=C(c1ccc(-c2ccc(Cl)c(Cl)c2)o1)N1CCN(c2ccccc2)CC1	1.1	10
CCOc1ccc(NC(=O)c2cccc(-c3ccc(OC(C)=O)cc3)c2)cc1	0.86	25
O=C1/C(=C\c2ccc(-c3ccccc3Cl)o2)SC(=S)N1Cc1ccccc1	1	1
Cc1cccn2c(=O)c(/C=C3\SC(=S)N(Cc4ccccc4)C3=O)c(NCCCn3ccnc3)nc12	0.59*	7
Cc1cc(C)c(-n2c(O)c(C=C3C=Nc4ccccc43)c(=O)[nH]c2=O)c(C)c1	1	3
CCc1ccc(S(=O)(=O)Nc2ccc(OC(=O)c3ccc(C)cc3)cc2)cc1	0.97	6
CCOC(=O)C1=C(C)NC(=S)NC1c1ccc(C(=O)O)cc1 (centres undefined)	1	9
Cc1cc(NC(=O)c2ccc(Cl)cc2)ccc1-c1cc2ccccc2oc1=O	0.66*	3
O=C(NCc1ccccc1)c1ccccc1Cl	0.79*	7
CCOC(=O)CCc1c(C)nc2cc(-c3cccc(F)c3)[nH]n2c1=O	1.1	7
COc1ccccc1/C=N\N=C1/NC(=O)C(Cc2ccc(Cl)cc2Cl)S1 (centres undefined)	1.2	-19
